From the supplement of paper PMC6411743
± gives the standard deviation of the averaged measurements. The full data set covers some 5,400 targets. This sample favours those with the largest changes.

Compound: Nc1nc2c(ncn2[C@@H]2O[C@H](COP(=O)(O)OP(=O)(O)OP(=O)(O)O)[C@@H](O)[C@H]2O)c(=O)[nH]1 [guanosine triphosphate]
Assay: NP40-soluble protein abundance relative to vehicle (solubility fold change) (ratio); higher = more soluble protein in presence of GTP
Description: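 Solubility proteome profiling in Jurkat crude lysate. Lysate was treated with Mg-GTP (0.1-10 mM) for 10 min at room temperature and 3 min at 37 °C, then solubilised with 0.8% NP40 and benzonase, followed by ultracentrifugation. Proteins were quantified by TMT10 LC-MS/MS; the value is the NP40-soluble abundance relative to the NP40-processed vehicle, from 3 independent experiments.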

UniProt Q9C073, sequence (Q9C073 whole entry): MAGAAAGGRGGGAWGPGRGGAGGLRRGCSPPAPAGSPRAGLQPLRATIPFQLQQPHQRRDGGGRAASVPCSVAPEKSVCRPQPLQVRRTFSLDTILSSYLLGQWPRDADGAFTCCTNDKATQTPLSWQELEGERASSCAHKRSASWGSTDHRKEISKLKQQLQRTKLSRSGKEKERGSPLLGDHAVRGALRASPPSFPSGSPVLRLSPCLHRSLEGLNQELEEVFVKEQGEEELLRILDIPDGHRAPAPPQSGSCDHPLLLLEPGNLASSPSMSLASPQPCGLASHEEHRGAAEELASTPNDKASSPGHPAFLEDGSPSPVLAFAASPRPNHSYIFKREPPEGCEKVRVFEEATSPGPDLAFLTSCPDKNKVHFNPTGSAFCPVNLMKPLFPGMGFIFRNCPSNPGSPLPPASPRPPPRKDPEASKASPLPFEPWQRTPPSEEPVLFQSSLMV
UniProt Q9BSF4, sequence (Q9BSF4 whole entry): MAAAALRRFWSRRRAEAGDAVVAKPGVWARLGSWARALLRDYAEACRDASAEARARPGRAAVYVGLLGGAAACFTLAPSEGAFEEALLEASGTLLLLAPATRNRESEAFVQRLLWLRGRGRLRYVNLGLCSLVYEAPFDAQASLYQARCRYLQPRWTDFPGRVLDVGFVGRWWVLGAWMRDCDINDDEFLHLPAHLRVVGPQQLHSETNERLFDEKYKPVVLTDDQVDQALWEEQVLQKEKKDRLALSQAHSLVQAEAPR
UniProt Q96EM0, sequence (Q96EM0 whole entry): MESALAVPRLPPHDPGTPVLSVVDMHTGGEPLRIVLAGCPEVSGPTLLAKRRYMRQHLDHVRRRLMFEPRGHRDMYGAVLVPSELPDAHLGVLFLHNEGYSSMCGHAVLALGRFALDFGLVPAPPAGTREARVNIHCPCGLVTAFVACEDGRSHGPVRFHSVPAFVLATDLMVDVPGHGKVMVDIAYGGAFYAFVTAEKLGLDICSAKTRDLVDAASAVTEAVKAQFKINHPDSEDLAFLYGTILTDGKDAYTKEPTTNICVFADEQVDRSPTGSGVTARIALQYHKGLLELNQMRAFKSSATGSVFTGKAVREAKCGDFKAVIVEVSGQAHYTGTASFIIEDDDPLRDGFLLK
UniProt Q9Y4P8, sequence (Q9Y4P8 whole entry): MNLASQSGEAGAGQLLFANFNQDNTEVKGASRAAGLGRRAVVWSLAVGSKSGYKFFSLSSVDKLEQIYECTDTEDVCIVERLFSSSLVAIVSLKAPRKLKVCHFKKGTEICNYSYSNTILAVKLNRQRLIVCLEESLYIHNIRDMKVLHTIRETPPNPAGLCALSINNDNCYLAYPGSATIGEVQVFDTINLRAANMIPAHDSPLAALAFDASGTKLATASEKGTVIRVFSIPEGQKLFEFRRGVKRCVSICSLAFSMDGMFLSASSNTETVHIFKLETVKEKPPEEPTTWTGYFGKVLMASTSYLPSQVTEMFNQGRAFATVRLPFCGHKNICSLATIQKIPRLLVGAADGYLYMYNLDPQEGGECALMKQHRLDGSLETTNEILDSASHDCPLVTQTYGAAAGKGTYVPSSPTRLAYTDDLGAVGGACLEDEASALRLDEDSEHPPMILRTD
UniProt Q9ULV4, sequence (Q9ULV4 whole entry): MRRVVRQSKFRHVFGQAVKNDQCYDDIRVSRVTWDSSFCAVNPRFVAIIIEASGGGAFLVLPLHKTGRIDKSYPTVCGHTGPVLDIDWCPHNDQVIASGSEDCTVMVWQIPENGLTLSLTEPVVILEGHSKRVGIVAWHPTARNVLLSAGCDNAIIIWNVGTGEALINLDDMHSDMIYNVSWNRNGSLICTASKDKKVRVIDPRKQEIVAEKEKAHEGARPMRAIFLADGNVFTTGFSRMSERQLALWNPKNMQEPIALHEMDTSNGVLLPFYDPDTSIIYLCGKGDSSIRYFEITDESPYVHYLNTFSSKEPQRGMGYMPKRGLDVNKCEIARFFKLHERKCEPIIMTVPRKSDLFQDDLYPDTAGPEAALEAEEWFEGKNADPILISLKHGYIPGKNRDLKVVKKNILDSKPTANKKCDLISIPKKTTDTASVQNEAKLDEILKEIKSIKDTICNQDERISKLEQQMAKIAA

Target	NP40-soluble protein abundance (concentration: 0.1mM)	NP40-soluble protein abundance (concentration: 0.5mM)	NP40-soluble protein abundance (concentration: 1mM)	NP40-soluble protein abundance (concentration: 2mM)	NP40-soluble protein abundance (concentration: 4mM)	NP40-soluble protein abundance (concentration: 6mM)	NP40-soluble protein abundance (concentration: 8mM)	NP40-soluble protein abundance (concentration: 10mM)
UniProt Q96EM0	0.976 ± 0.19	0.971 ± 0.15	0.869 ± 0.093	0.892 ± 0.11	1.02 ± 0.026	0.929 ± 0.095	0.85 ± 0.16	0.895 ± 0.085
UniProt Q9Y4P8|Q9Y4P8-4|Q9Y4P8-6	1.04 ± 0.11	1.01 ± 0.028	0.976 ± 0.11	0.961 ± 0.1	0.959 ± 0.1	0.959 ± 0.053	0.954 ± 0.042	0.896 ± 0.021
FAM117A (UniProt Q9C073)	1.31 ± 0.14	0.983 ± 0.018	1.28 ± 0.084	1.03 ± 0.024	1.1204 ± 7.8e-05	1.02 ± 0.037	1.1 ± 0.056	1.12 ± 0.086
UniProt Q9ULV4|Q9ULV4-2|Q9ULV4-3	0.986 ± 0.021	1.11 ± 0.089	1.16 ± 0.088	1.26 ± 0.17	1.42 ± 0.22	1.53 ± 0.3	1.67 ± 0.33	1.74 ± 0.36
UniProt Q9BSF4	1.16 ± 0.16	1.09 ± 0.11	1.12 ± 0.085	1.11 ± 0.027	1.18 ± 0.091	1.17 ± 0.037	0.972 ± 0.071	0.97875 ± 0.0002
